Bioassay records: PubChem BioAssay, several laboratories
Compounds with a hit are over-represented: about 3.8% of the library has one in this group of screens.
Jurkat NFkB inh – lowers PMA/ionomycin-induced NF-kB signal in Jurkat cells | PMA/ionomycin-induced NF-kB luciferase reporter, luminescence | inhibition, % at 4 µM | 0.53% of 330,000 active; in the data active = inhibition above about 50%
NTR1 agonist – activates human neurotensin receptor 1. P30989. NTR1-U2OS beta-arrestin-GFP spot imaging, agonist mode. activation, % at 20 µM. 0.17% of 330,000 active. AID 493036;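 active = activation at or above 40% of the spot to cytoplasm intensity ratio, with at least 20 cells analyzed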;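 also: 0% = DMSO without peptide and 100% = 100 nM NTR1 peptide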
Target sequence (P30989 whole entry, looked up): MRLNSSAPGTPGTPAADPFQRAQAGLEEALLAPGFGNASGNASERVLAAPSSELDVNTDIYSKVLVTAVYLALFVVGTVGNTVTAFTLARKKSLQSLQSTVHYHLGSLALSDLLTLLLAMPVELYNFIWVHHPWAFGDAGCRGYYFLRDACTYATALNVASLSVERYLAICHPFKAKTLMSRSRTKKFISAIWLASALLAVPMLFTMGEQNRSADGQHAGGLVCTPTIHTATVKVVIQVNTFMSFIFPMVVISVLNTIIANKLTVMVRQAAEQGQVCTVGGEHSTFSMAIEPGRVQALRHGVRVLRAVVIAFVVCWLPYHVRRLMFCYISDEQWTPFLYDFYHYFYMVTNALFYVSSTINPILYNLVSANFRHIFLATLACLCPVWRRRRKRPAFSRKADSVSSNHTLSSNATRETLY
Mdm2 MdmX PPI – human Mdm2/MdmX binding inhibition; O15151+Q00987; SaOS-2 split-luciferase Mdm2/MdmX complementation, luminescence; inhibition, % at 8 µM; 3% of 330,000 active; AID 485346;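 active = inhibition of at least 50% at 8 µM in the primary screen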
Bfl-1 A1 inh – inhibitors of the anti-apoptotic protein A1, read as caspase activation. caspase activation, % (no concentration beside the values). 0.066% of 330,000 active. MEF A1-2A-BIM cells, Caspase-Glo 3/7 luminescence, 3 h; percent of clofoctol response, vehicle zero;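 active = over half of replicate activation scores above 10%, or exactly half above 10 with the replicate mean above 10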
Beta cell apopt – beta cell apoptosis inhibition; INS-1E cytokine-induced death, ATP luminescence, 48 h; percent of positive-control rescue, neutral wells zero; protection from apoptosis, % (no concentration beside the values); 0.8% of 300,000 active; AID 435005;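 active = Every replicate reaches about 75%, or at least half do and their mean reaches it too, limit read from the data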;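 also: 0% = cytokine-treated negative control wells and 100% = positive control rescue; higher means more ATP so stronger rescue from cytokine killing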
697 NFkB inh – inhibitors of the PMA/ionomycin-induced NF-kB reporter in 697 B cells; 697 B-cell NF-kB luciferase reporter, 16 h; inhibition, % at 4 µM; 0.33% of 330,000 active; in the data active = inhibition above about 35%
Mdm2-MdmX conf – confirmation of human Mdm2/MdmX interaction inhibitors. shares compounds with Mdm2 MdmX PPI. Mdm2-MdmX binding, luminescent assay. inhibition, % at 8 µM. 55% of 10,000 active; in the data active = inhibition above about 40%
Full FLuc ctr – inhibits full-length luciferase, flagging false Mdm2/MdmX hits; shares compounds with Mdm2 MdmX PPI; AID 504607; inhibition, % at 8 µM; 77% of 6,200 active; SaOS-2 full-length luciferase counterscreen, luminescence;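 active = mean inhibition at 8 µM reaching about 37%, which flags the compound as non-specific, limit read from the data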;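 also: p53-null SaOS-2 cells with luciferase driven by a doxycycline-inducible promoter; compound on cells about two nights before reading with doxycycline added after day one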
* hit, by the source's call; x = not tested or not shown.

SMILES	Jurkat NFkB inh	NTR1 agonist	Mdm2 MdmX PPI	Bfl-1 A1 inh	Beta cell apopt	697 NFkB inh	Mdm2-MdmX conf	others
CN1CCN(S(=O)(=O)c2ccc(NC(=O)Nc3cccc(Cl)c3)cc2)CC1	-31.4	1.7	28.5	-0.6	-2.3	17.7	x
COc1ccc(/C=N/N=C/c2ccc(OC)c(OC)c2)cc1OC	-19.3	0.0	2.0	-0.7	0.1	-0.4	x
CCOC(=O)c1c(-c2ccc(OC)cc2)csc1NC(=O)COc1ccc2c(C)cc(=O)oc2c1	22.8	-0.5	60.8*	-0.4	3.7	0.0	13.7
Cc1ncsc1C(=O)Nc1nc2c(s1)CCCC2	-104.9	-0.5	-63.8	-8.3	17.9	-64.0	x
O=C(Nc1cccnc1)c1ccc([N+](=O)[O-])s1	36.9	-0.7	52.4*	-0.2	77.8*	3.3	24.6
NC(=O)CCN(C(=O)c1cccc(S(=O)(=O)N2CCc3ccccc32)c1)c1ccccc1	-12.7	-0.3	-19.2	-0.2	0.7	-10.6	x
O=C(Nc1ccccc1)Nc1nnc(CSCc2ccccc2Cl)s1	-0.9	11.4	84.7*	-0.3	-2.2	-3.3	47.4*	Full FLuc ctr=66.5*
Cc1ccc(CN2[C@@H](c3ccccc3)COCCS2(=O)=O)cc1	-4.6	3.3	-3.3	-0.1	5.6	9.4	x
COc1ccc(C(NC(C)=O)c2ccc3cccnc3c2O)c(OC)c1 (centres undefined)	35.2	0.3	73.7*	-0.5	108.8*	-27.4	70.8*	Full FLuc ctr=31.2
CCc1ccc(NC(=O)CSc2nc3ccccc3c(=O)n2CCCN2CCC(C)CC2)cc1	-5.4	19.4	86.2*	0.4	9.1	-6.6	49.4*	Full FLuc ctr=36.2*
Cc1cccn2cc(-c3c[nH]c4ccccc34)nc12	-13.4	2.0	-46.2	-2.3	3.0	4.9	x
CN(C)c1ccc(C(C[N+](=O)[O-])c2c(N)n(C)c(=O)n(C)c2=O)c(F)c1C#N (centres undefined)	19.3	7.3	47.7	0.0	x	14.9	x
Cc1ccc(-c2nn(-c3ccccc3)cc2/C=N/NC(=O)c2ccc(Br)o2)cc1	-60.0	3.4	83.1*	-0.9	135.6*	-73.2	14.1
Cc1ccccc1CN1C(=O)[C@H]2Cc3c([nH]c4ccccc34)C(C)(C)N2C1=O	-11.1	7.5	27.7	0.1	-2.2	-1.5	x
COCC1CCN(C(=O)CC2C(=O)NCCN2Cc2cccc(Oc3ccccc3)c2)CC1 (centres undefined)	-7.2	1.2	7.1	0.1	-5.0	-9.6	x
CSc1cccc(NC(=S)N(CCCN2CCCC2)Cc2cccn2Cc2ccc(Cl)cc2)c1	-25.6	28.0	72.9*	-0.2	3.1	12.3	43.8*	Full FLuc ctr=62.7*
Cc1ccc(Cl)cc1NC(=O)COC(=O)c1ccccc1O	10.8	0.5	24.0	1.3	-2.9	1.0	x
CCOc1ccc(NC(=O)CSc2nc3c([nH]c4ccccc43)c(=O)n2C)cc1	5.9	-0.6	7.5	-0.2	-8.2	15.5	x
C[C@H]1CN([C@@H](C)CO)C(=O)c2cccc(NC(=O)Nc3ccc(C(F)(F)F)cc3)c2O[C@@H]1CN(C)S(=O)(=O)c1ccc(Cl)cc1	2.0	12.3	57.7*	-0.3	37.3	7.8	13.8
COc1ccc(/C=N/Nc2cc(OC)ncn2)cc1	x	x	x	-8.9	-4.3	x	x
COc1ccc(-c2ccc3oc(-c4ccc(OC)cc4)c(C#CC4(O)CCCCC4)c3c2)cc1	3.7	9.6	70.4*	-0.9	0.3	2.2	31.7
Cc1ccc(Cn2nnnc2CN2CCC(c3nc4ccc(Cl)cc4[nH]3)CC2)cc1	44.6	2.6	58.1*	0.7	8.5	18.2	37.6	Full FLuc ctr=46.4*
CCOC(OCC)c1cn(Cc2ccc3c(c2)C(=O)c2ccccc2C3=O)nn1	-30.5	7.6	-6.6	-1.1	4.7	-64.4	x
O=C(NCc1nnc(SCC(=O)N2CCCCC2)o1)c1c(F)cccc1Cl	3.2	2.4	12.6	0.1	1.2	-0.5	x
CCOc1ccc(-c2cccc(NC(=O)COc3ccc(Cl)cc3)c2)nn1	11.2	8.0	-14.9	-2.5	-3.4	-29.5	x
SMILES	Jurkat NFkB inh	NTR1 agonist	Mdm2 MdmX PPI	Bfl-1 A1 inh	Beta cell apopt	697 NFkB inh	Mdm2-MdmX conf	others
CC1CCCC(NC(=O)Cn2cc(Br)ccc2=O)C1C (centres undefined)	4.6	-0.5	-22.0	0.8	-1.8	11.4	x
CCCc1cc(-c2[nH]ncc2-c2ccc(C(=O)OCC)o2)c(O)cc1O	-0.3	16.5	56.2*	-0.1	23.0	-7.6	18.5
Cc1ccc2[nH]c(O)c(N=Nc3nc4ccccc4s3)c2c1	-15.1	-0.7	68.2*	-0.1	48.0	-13.0	55.2*	Full FLuc ctr=46.8*
CCCCNc1c(-c2ccc(Sc3ccc(OC)cc3)cc2)nc2cc(C)ccn12	-6.6	9.1	79.6*	0.1	12.2	-2.1	10.1
O=C1C(N2CCOCC2)=C(n2nnc3ccccc32)C(=O)c2ccccc21	42.7	-2.8	73.2*	1.5	120.2*	1.7	33.0
Cc1cc(C)c2c(CCl)cc(=O)oc2c1	5.3	-0.4	70.5*	0.3	-4.3	13.2	61.0*	Full FLuc ctr=99.6*
CCc1ccc(C)[n+](CC(=O)c2cccs2)c1	-7.0	-1.9	-13.2	0.5	1.5	5.8	x
CCCN1CCc2c(sc3nc(SCC)n(-c4ccc(OC)cc4)c(=O)c23)C1	4.0	2.7	18.5	x	x	-1.3	x
C[C@]12C=CC(=O)C=C1CC[C@@H]1[C@@H]2[C@@H](O)C[C@@]2(C)[C@H]1CC[C@]2(O)C(=O)CO	17.7	-0.8	-31.8	0.5	x	2.2	x
COc1cc(Br)cc(/C=C/c2ccc3cccc(O)c3n2)c1O	0.9	13.4	80.9*	0.6	34.4	-16.4	68.2*	Full FLuc ctr=51.0*
COc1ccc(C2=Nn3c(nnc3-c3ccccc3OC)SC2)cc1OCC1CC1	-2.4	2.9	73.6*	0.2	32.4	-75.3	65.6*	Full FLuc ctr=85.7*
CC(=O)c1ccc(Oc2ncnc(N)c2[N+](=O)[O-])cc1	4.7	1.2	60.2*	1.4	-18.6	-2.3	60.3*	Full FLuc ctr=45.0*
CCN(CC)CCN(C(=O)c1ccc2c(c1)CCCC2)c1nc2c(C)cccc2s1	-0.4	-3.5	32.2	0.0	8.2	3.6	x
